Laboratory results as given in the supplement of paper PMC12350171.
Structures can show the parent of a compound that is named as a salt.

system: S. enterica typhimurium WT; test: growth AUC normalised to DMSO control (median) (fraction of control); higher = less growth inhibition, active = hit call of the paper; conditions: 20 µM
Outline: (§1)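 Strains were passaged twice overnight without oxygen, then grown in mGAM in 96-well plates with each approved-drug library compound at 20 μM and 1% DMSO, starting at OD578 0.01. OD578 was read hourly for 24 h inside an anaerobic incubator. Curves were truncated at entry into stationary phase, and the trapezoidal-rule area under the curve was normalised to same-plate vehicle wells. The value is the median across three biological replicates.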
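Further: active when median AUC fell below 0.1.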

Row | SMILES | growth AUC normalised to DMSO control
1 | O=C(Oc1cccc2cccnc12)c1ccccc1 [Benzoxiquine] | 0.994 (inactive)
2 | CC1=NN(c2ccccc2)C(=O)C1 [Edaravone] | 1 (inactive)
3 | COc1ccc(C(=O)CC(=O)c2ccc(C(C)(C)C)cc2)cc1 [Avobenzone] | 0.992 (inactive)
4 | CCCCc1oc2ccc(NS(C)(=O)=O)cc2c1C(=O)c1ccc(OCCCN(CCCC)CCCC)cc1 [Dronedarone hydrochloride] | 1 (inactive)
5 | CCC[C@@H]1C[C@@H](C(=O)N[C@@H]([C@H]2O[C@H](SC)[C@H](OP(=O)(O)O)[C@@H](O)[C@H]2O)[C@H](C)Cl)N(C)C1 [Clindamycin Phosphate] | 1 (inactive)
6 | O=C1[C@H]2CCCC[C@H]2C(=O)N1CCCCN1CCN(c2nsc3ccccc23)CC1 [Perospirone hydrochloride] | 0.998 (inactive)
7 | CCN(CC)CCOCCOC(=O)C(CC)(CC)c1ccccc1 [Oxeladin citrate] | 0.995 (inactive)
8 | O=C(O)c1cc(=O)[nH]c(=O)[nH]1 [Orotic acid] | 1 (inactive)
9 | CC(=O)Oc1ccc(C(=C2CCCCC2)c2ccc(OC(C)=O)cc2)cc1 [Cyclofenil] | 0.997 (inactive)
10 | CC(COc1ccccc1)NN (configuration not stated) [Phenoxypropazine dihydrochloride] | 1.01 (inactive)
11 | CCCCOCCOCCOCc1cc2c(cc1CCC)OCO2 [Piperonyl butoxide] | 1.02 (inactive)
12 | Cc1nc2ccccc2n1Cc1ccc(Cl)cc1 [Chlormidazole] | 0.951 (inactive)
13 | CS(=O)(=O)c1ccc([C@@H](O)[C@@H](CF)NC(=O)C(Cl)Cl)cc1 [Florfenicol] | 0.00248 (active)
14 | Nc1c2ccccc2nc2ccccc12 [Aminacrine] | 0.902 (inactive)
15 | CN(C)C(=O)COC(=O)Cc1ccc(OC(=O)c2ccc(NC(=N)N)cc2)cc1 [Camostat mesylate] | 0.997 (inactive)
16 | CC(C)C[C@H](NC(=O)[C@@H](O)[C@H](N)Cc1ccccc1)C(=O)O [Ubenimex] | 1 (inactive)
17 | CCCC(=O)N1CCCN(c2nc(N)c3cc(OC)c(OC)cc3n2)CC1 [Bunazosin hydrochloride] | 1 (inactive)
18 | C=C1[C@H](CO)[C@@H](O)C[C@@H]1n1cnc2c(=O)[nH]c(N)nc21 [Entecavir] | 0.999 (inactive)
19 | CC(=O)OCC(=O)[C@@]1(O)CC[C@H]2[C@@H]3CCC4=CC(=O)C=C[C@]4(C)[C@@]3(F)[C@@H](O)C[C@@]21C [Isoflupredone acetate] | 1 (inactive)
20 | O=C(O)CNC(=O)c1ccccc1 [Hippuric acid] | 1.01 (inactive)
21 | O=C(O)Cc1ccccc1Oc1ccc(Cl)cc1Cl [Fenclofenac] | 1.02 (inactive)
22 | CNCC[C@@H](Oc1cccc2ccccc12)c1cccs1 [(R)-Duloxetine hydrochloride] | 0.999 (inactive)
23 | CCN1CC(CCN2CCOCC2)C(c2ccccc2)(c2ccccc2)C1=O (configuration not stated) [Doxapram hydrochloride] | 1.02 (inactive)
24 | CC[N+]1(CC)CCC(=C(c2ccccc2)c2ccccc2)C1C (configuration not stated) [Prifinium Bromide] | 1 (inactive)
25 | Cc1ccc(Nc2c(F)cccc2Cl)c(CC(=O)O)c1 [Lumiracoxib] | 1 (inactive)
26 | NC(=O)[C@@H]1CCCN1C(=O)[C@H](Cc1c[nH]cn1)NC(=O)[C@@H]1CCC(=O)N1 [Thyrotropin-Releasing Hormone] | 0.996 (inactive)
27 | CC(=O)c1cc2cccc(OCC(O)CNC(C)C)c2o1 (configuration not stated) [Befunolol] | 1 (inactive)
28 | CN1CC(=O)N2[C@H](c3ccc4c(c3)OCO4)c3[nH]c4ccccc4c3C[C@@H]2C1=O [Tadalafil] | 0.996 (inactive)

system: S. enterica typhimurium tolC KO; test: as above; conditions: 20 µM
Outline: as §1

Row | SMILES | growth AUC normalised to DMSO control
29 | O=C(Cn1c(=O)sc2ccc(Cl)cc21)N1CCN(CCO)CC1 [Tiaramide Hydrochloride] | 0.995 (inactive)
30 | O=P(O)(O)C(O)(Cn1ccnc1)P(=O)(O)O [Zoledronic acid hydrate] | 0.994 (inactive)
31 | O=C(O)CCNC(=O)c1ccccc1 [Betamipron] | 0.807 (inactive)
32 | Cc1cn(-c2cc(NC(=O)c3ccc(C)c(Nc4nccc(-c5cccnc5)n4)c3)cc(C(F)(F)F)c2)cn1 [Nilotinib] | 0.984 (inactive)
33 | OC(CNCC(O)C1CCc2cc(F)ccc2O1)C1CCc2cc(F)ccc2O1 (configuration not stated) [Nebivolol hydrochloride] | 0.925 (inactive)
34 | N#C/C(=C1/SCC(c2ccccc2Cl)S1)n1ccnc1 (configuration not stated) [Lanoconazole] | 0.834 (inactive)
35 | Nc1ccc2cc3ccc(N)cc3nc2c1 [Proflavine hemisulfate] | 0.91 (inactive)
36 | COc1ccc2cc1Oc1ccc(cc1)C[C@H]1c3c(cc4c(c3Oc3cc5c(cc3OC)CCN(C)[C@@H]5C2)OCO4)CCN1C [Cepharanthine] | 0.998 (inactive)
37 | COc1cc2c(cc1OC)CC(=O)N(CCCN(C)C[C@H]1Cc3cc(OC)c(OC)cc31)CC2 [Ivabradine hydrochloride] | 0.965 (inactive)
38 | CC(C)C(=O)OCC(=O)[C@@]12O[C@H](C3CCCCC3)O[C@@H]1C[C@H]1[C@@H]3CCC4=CC(=O)C=C[C@]4(C)[C@H]3[C@@H](O)C[C@@]12C [Ciclesonide] | 1.01 (inactive)
39 | CCOC(=O)c1c(N)sc2c1CCN(Cc1ccccc1)C2 [Tinoridine hydrochloride] | 0.969 (inactive)
40 | O=C(Oc1cccc2cccnc12)c1ccccc1 [Benzoxiquine] | 0.968 (inactive)
41 | CC1=NN(c2ccccc2)C(=O)C1 [Edaravone] | 0.982 (inactive)
42 | COc1ccc(C(=O)CC(=O)c2ccc(C(C)(C)C)cc2)cc1 [Avobenzone] | 0.976 (inactive)
43 | CCCCc1oc2ccc(NS(C)(=O)=O)cc2c1C(=O)c1ccc(OCCCN(CCCC)CCCC)cc1 [Dronedarone hydrochloride] | 1 (inactive)
44 | CCC[C@@H]1C[C@@H](C(=O)N[C@@H]([C@H]2O[C@H](SC)[C@H](OP(=O)(O)O)[C@@H](O)[C@H]2O)[C@H](C)Cl)N(C)C1 [Clindamycin Phosphate] | 0.961 (inactive)
45 | O=C1[C@H]2CCCC[C@H]2C(=O)N1CCCCN1CCN(c2nsc3ccccc23)CC1 [Perospirone hydrochloride] | 0.98 (inactive)
46 | CCN(CC)CCOCCOC(=O)C(CC)(CC)c1ccccc1 [Oxeladin citrate] | 0.973 (inactive)
47 | O=C(O)c1cc(=O)[nH]c(=O)[nH]1 [Orotic acid] | 1.01 (inactive)
48 | CC(=O)Oc1ccc(C(=C2CCCCC2)c2ccc(OC(C)=O)cc2)cc1 [Cyclofenil] | 0.972 (inactive)

Row | SMILES | growth AUC normalised to DMSO control
49 | CC(COc1ccccc1)NN (configuration not stated) [Phenoxypropazine dihydrochloride] | 0.994 (inactive)
50 | CCCCOCCOCCOCc1cc2c(cc1CCC)OCO2 [Piperonyl butoxide] | 0.872 (inactive)
51 | Cc1nc2ccccc2n1Cc1ccc(Cl)cc1 [Chlormidazole] | 0.833 (inactive)
52 | CS(=O)(=O)c1ccc([C@@H](O)[C@@H](CF)NC(=O)C(Cl)Cl)cc1 [Florfenicol] | 0.00279 (active)
53 | Nc1c2ccccc2nc2ccccc12 [Aminacrine] | 0.903 (inactive)
54 | CN(C)C(=O)COC(=O)Cc1ccc(OC(=O)c2ccc(NC(=N)N)cc2)cc1 [Camostat mesylate] | 1 (inactive)
55 | CC(C)C[C@H](NC(=O)[C@@H](O)[C@H](N)Cc1ccccc1)C(=O)O [Ubenimex] | 0.992 (inactive)
56 | CCCC(=O)N1CCCN(c2nc(N)c3cc(OC)c(OC)cc3n2)CC1 [Bunazosin hydrochloride] | 0.994 (inactive)
57 | C=C1[C@H](CO)[C@@H](O)C[C@@H]1n1cnc2c(=O)[nH]c(N)nc21 [Entecavir] | 0.987 (inactive)
58 | CC(=O)OCC(=O)[C@@]1(O)CC[C@H]2[C@@H]3CCC4=CC(=O)C=C[C@]4(C)[C@@]3(F)[C@@H](O)C[C@@]21C [Isoflupredone acetate] | 0.98 (inactive)
59 | O=C(O)CNC(=O)c1ccccc1 [Hippuric acid] | 1.02 (inactive)
60 | O=C(O)Cc1ccccc1Oc1ccc(Cl)cc1Cl [Fenclofenac] | 1.02 (inactive)
61 | CNCC[C@@H](Oc1cccc2ccccc12)c1cccs1 [(R)-Duloxetine hydrochloride] | 0.929 (inactive)
62 | CCN1CC(CCN2CCOCC2)C(c2ccccc2)(c2ccccc2)C1=O (configuration not stated) [Doxapram hydrochloride] | 0.996 (inactive)
63 | CC[N+]1(CC)CCC(=C(c2ccccc2)c2ccccc2)C1C (configuration not stated) [Prifinium Bromide] | 0.935 (inactive)
64 | Cc1ccc(Nc2c(F)cccc2Cl)c(CC(=O)O)c1 [Lumiracoxib] | 1 (inactive)
65 | NC(=O)[C@@H]1CCCN1C(=O)[C@H](Cc1c[nH]cn1)NC(=O)[C@@H]1CCC(=O)N1 [Thyrotropin-Releasing Hormone] | 1.01 (inactive)
66 | CC(=O)c1cc2cccc(OCC(O)CNC(C)C)c2o1 (configuration not stated) [Befunolol] | 1 (inactive)
67 | CN1CC(=O)N2[C@H](c3ccc4c(c3)OCO4)c3[nH]c4ccccc4c3C[C@@H]2C1=O [Tadalafil] | 0.981 (inactive)
